# Test results from PubChem BioAssay (NCI).
# Values joined by “and” are separate entries in the source; they are usually repeats but may differ in a detail not shown here. Equal entries are not always repeated. About 79,000 compounds went through this panel and 15% of them were active in at least one assay; those are over-represented in the sample as a whole. More than one record can exist for a structure, and the calls need not agree. Active and inactive are the calls of the source. No stated cut-off is given here; in the data, active means growth inhibition above about 70%; inactive means the rest.
# Key:
# [1] = NCI Yeast Anticancer Drug Screen. Data for the mec2-1 strain (AID 157); conditions: S. cerevisiae mec2-1 strain, stronger effect = higher value
# Outline: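 Cells of the genetically defined mec2-1 yeast strain are incubated with test compound. Inhibition of growth is calculated against vehicle-treated controls.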
# [2] = NCI Yeast Anticancer Drug Screen. Data for the sgs1 mgt1 strain (AID 161);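 further: 0% = growth of cultures given vehicle only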; conditions: S. cerevisiae sgs1 mgt1 strain, stronger effect = higher value
# Outline: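 Test agents were incubated with a DNA-repair-mutant yeast strain. Growth was then read and compared against vehicle-treated controls.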
# [3] = NCI Yeast Anticancer Drug Screen. Data for the CLN2oe strain (AID 163);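 further: 0% = growth of vehicle-only control cultures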; conditions: S. cerevisiae CLN2oe strain, stronger effect = higher value
# Outline: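 Strain altered in cell-cycle control, incubated with compound; growth compared to solvent-treated controls.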
# [4] = NCI Yeast Anticancer Drug Screen. Data for the cln2 rad14 strain (AID 165);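 further: 0% = growth equal to vehicle treated cultures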; conditions: S. cerevisiae cln2 rad14 strain, stronger effect = higher value
# Outline: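 The screen exposed genetically defined yeast (cln2 rad14) to test compounds and scored growth inhibition relative to vehicle-treated controls.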
# [5] = NCI Yeast Anticancer Drug Screen. Data for the bub3 strain (AID 167); conditions: S. cerevisiae bub3 mutant strain, stronger effect = higher value
# Outline: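 Screening used yeast with an engineered genetic alteration affecting cell cycle control. Compound-exposed cultures were compared with vehicle cultures, and reduced growth was taken as inhibition.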
# [6] = NCI Yeast Anticancer Drug Screen. Data for the wt2 strain (AID 169);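 further: 0% = growth of vehicle-treated yeast cultures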; conditions: S. cerevisiae wt2 strain growth inhibition, stronger effect = higher value
# Outline: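 Steps: yeast strain treated with compound; growth recorded; inhibition calculated relative to cultures given vehicle alone.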
# [7] = NCI Yeast Anticancer Drug Screen. Data for the mlh1 strain (AID 171);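 further: 0% = growth of vehicle-treated control cultures of the same strain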; conditions: S. cerevisiae mlh1 strain growth inhibition, stronger effect = higher value
# Outline: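 Yeast screen: mutant strain plus compound, growth scored against vehicle control wells.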
# [8] = NCI Yeast Anticancer Drug Screen. Data for the sgs1 strain (AID 173);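 further: 0% = growth of vehicle-only control cultures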; conditions: S. cerevisiae sgs1 mutant, stronger effect = higher value
# Outline: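 Inhibition of yeast growth served as the measure. The mutant strain was treated with each compound, and growth was normalised to cultures receiving vehicle alone.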
# [9] = NCI Yeast Anticancer Drug Screen. Data for the mlh1 rad18 strain (AID 175); conditions: S. cerevisiae mlh1 rad18 strain growth inhibition, stronger effect = higher value
# Outline: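 Compound-treated yeast growth, normalised to vehicle controls. Strain bears defined DNA repair mutations.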
# [10] = NCI Yeast Anticancer Drug Screen. Data for the rad18 strain (AID 177); conditions: S. cerevisiae rad18 mutant growth inhibition, stronger effect = higher value
# Outline: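 Inhibition values reflect reduced yeast growth compared with vehicle-treated controls, using a strain engineered with a DNA damage repair defect.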
# [11] = NCI Yeast Anticancer Drug Screen. Data for the rad52 strain (AID 147);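 further: 0% = growth of vehicle-treated control cultures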; conditions: S. cerevisiae rad52 mutant growth inhibition, stronger effect = higher value
# Outline: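 Genetically altered yeast (DNA damage repair defect) treated with compound; inhibition calculated relative to vehicle.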
# [12] = NCI Yeast Anticancer Drug Screen. Data for the wt1 strain (AID 149);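 further: 0% = growth of vehicle-treated wt1 cultures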; conditions: S. cerevisiae wt1 strain (SPY 50644) growth inhibition, stronger effect = higher value
# Outline: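 Using yeast strain wt1, compound-induced growth inhibition was determined against vehicle-treated cultures.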
# [13] = NCI Yeast Anticancer Drug Screen. Data for the rad50EPP+ strain (AID 151);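 further: 0% = growth of vehicle-treated control cultures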; conditions: S. cerevisiae rad50 mutant strain, stronger effect = higher value
# Outline: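 Strain rad50EPP+; compound exposure; % growth inhibition vs vehicle.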
# [14] = NCI Yeast Anticancer Drug Screen. Data for the mgt1 strain (AID 153); conditions: S. cerevisiae mgt1 mutant growth inhibition, stronger effect = higher value
# Outline: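 Read-out: yeast growth inhibition vs vehicle control. Strain mgt1, drawn from a panel altered in DNA damage repair or cell cycle control.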
# [15] = NCI Yeast Anticancer Drug Screen. Data for the rad50 strain (AID 155);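 further: 0% = growth of vehicle-only cultures of the same strain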; conditions: S. cerevisiae rad50 strain growth inhibition, stronger effect = higher value
# Outline: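 Relative growth inhibition (compound vs vehicle) was measured in yeast with a defined repair-gene alteration.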
# [16] = NCI Yeast Anticancer Drug Screen. Data for the rad14 strain (AID 159);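 further: 0% = growth of vehicle-treated control cultures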; conditions: S. cerevisiae rad14 strain growth inhibition, stronger effect = higher value
# Outline: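 Screen for anticancer potential: a yeast strain altered in DNA damage repair is grown with compound, and reduced growth is quantified against vehicle controls.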
# [17] = at 5.0 µM (retest, dose inferred, filed as 0.5)
# [18] = at 50.0 µM (retest, dose inferred, filed as 5.0)
smiles,measurement,setting,value
CCc1cccc(C(C)C)c1NC1=C([n+]2ccc(C)cc2)C(=O)c2ccccc2C1=O,growth inhibition,[1]; [17],10% (inactive)
same,growth inhibition,[1]; at 11.0 µM,11% (inactive)
same,growth inhibition,[1]; at 33.0 µM,1% (inactive)
same,growth inhibition,[1]; [18],65% (inactive)
same,growth inhibition,[1]; at 50.0 µM,63.1% (inactive)
same,growth inhibition,[1]; at 100.0 µM,17% (inactive)
same,growth inhibition,[2]; [17],-3% (inactive)
same,growth inhibition,[2]; [18],36% (inactive)
same,growth inhibition,[2]; at 50.0 µM,41.2% (inactive)
same,growth inhibition,[3]; at 1.2 µM,-3% (inactive)
same,growth inhibition,[3]; at 3.7 µM,-2% (inactive)
same,growth inhibition,[3]; at 11.0 µM,1% (inactive)
same,growth inhibition,[3]; at 33.0 µM,-2% (inactive)
same,growth inhibition,[3]; at 100.0 µM,11% (inactive)
same,growth inhibition,[4]; [17],-6% (inactive)
same,growth inhibition,[4]; [18],32% (inactive)
same,growth inhibition,[4]; at 50.0 µM,12.7% (inactive)
same,growth inhibition,[5]; at 1.2 µM,-8% (inactive)
same,growth inhibition,[5]; at 3.7 µM,-4% (inactive)
same,growth inhibition,[5]; [17],5% (inactive)
same,growth inhibition,[5]; at 11.0 µM,1% (inactive)
same,growth inhibition,[5]; at 33.0 µM,5% (inactive)
same,growth inhibition,[5]; [18],61% (inactive)
same,growth inhibition,[5]; at 50.0 µM,41.5% (inactive)
same,growth inhibition,[5]; at 100.0 µM,25% (inactive)
same,growth inhibition,[6]; at 1.2 µM,-2% (inactive)
same,growth inhibition,[6]; at 3.7 µM,-2% (inactive)
same,growth inhibition,[6]; at 11.0 µM,-2% (inactive)
same,growth inhibition,[6]; at 33.0 µM,1% (inactive)
same,growth inhibition,[6]; at 100.0 µM,6% (inactive)
same,growth inhibition,[7]; at 1.2 µM,-4% (inactive)
same,growth inhibition,[7]; at 3.7 µM,-6% (inactive)
same,growth inhibition,[7]; at 11.0 µM,-4% (inactive)
same,growth inhibition,[7]; at 33.0 µM,2% (inactive)
same,growth inhibition,[7]; at 100.0 µM,9% (inactive)
same,growth inhibition,[8]; at 1.2 µM,-3% (inactive)
same,growth inhibition,[8]; at 3.7 µM,-3% (inactive)
same,growth inhibition,[8]; at 11.0 µM,-2% (inactive)
same,growth inhibition,[8]; at 33.0 µM,-2% (inactive)
same,growth inhibition,[8]; at 100.0 µM,18% (inactive)
same,growth inhibition,[9]; [17],-4% (inactive)
same,growth inhibition,[9]; [18],24% (inactive)
same,growth inhibition,[9]; at 50.0 µM,61.5% (inactive)
same,growth inhibition,[10]; at 1.2 µM,0% (inactive)
same,growth inhibition,[10]; at 3.7 µM,-3% (inactive)
same,growth inhibition,[10]; at 11.0 µM,0% (inactive)
same,growth inhibition,[10]; at 33.0 µM,1% (inactive)
same,growth inhibition,[10]; at 100.0 µM,17% (inactive)
Oc1cccc2cccnc12,growth inhibition,[11]; at 1.2 µM,20% (inactive)
same,growth inhibition,[11]; at 3.7 µM,91% (active)
same,growth inhibition,[11]; at 11.0 µM,93% (active)
same,growth inhibition,[11]; at 33.0 µM,94% (active)
same,growth inhibition,[11]; at 100.0 µM,96% (active)
same,growth inhibition,[12]; at 1.2 µM,27% (inactive)
same,growth inhibition,[12]; at 3.7 µM,95% (active)
same,growth inhibition,[12]; at 11.0 µM,99% (active)
same,growth inhibition,[12]; at 33.0 µM,99% (active)
same,growth inhibition,[12]; at 100.0 µM,98% (active)
same,growth inhibition,[13]; at 1.2 µM,-11% (inactive)
same,growth inhibition,[13]; at 3.7 µM,93% (active)
same,growth inhibition,[13]; at 11.0 µM,94% (active)
same,growth inhibition,[13]; at 33.0 µM,94% (active)
same,growth inhibition,[13]; at 100.0 µM,95% (active)
same,growth inhibition,[14]; at 1.2 µM,4% (inactive)
same,growth inhibition,[14]; at 3.7 µM,91% (active)
same,growth inhibition,[14]; at 11.0 µM,96% (active)
same,growth inhibition,[14]; at 33.0 µM,98% (active)
same,growth inhibition,[14]; at 100.0 µM,97% (active)
same,growth inhibition,[15]; at 1.2 µM,18% (inactive)
same,growth inhibition,[15]; at 3.7 µM,85% (active)
same,growth inhibition,[15]; [17],78% (active) and 97% (active) and 96% (active)
same,growth inhibition,[15]; at 11.0 µM,97% (active)
same,growth inhibition,[15]; at 33.0 µM,97% (active)
same,growth inhibition,[15]; [18],99% (active)
same,growth inhibition,[15]; at 50.0 µM,99.1% (active) [middle of 4 runs]
same,growth inhibition,[15]; at 100.0 µM,96% (active)
same,growth inhibition,[1]; at 1.2 µM,6% (inactive)
same,growth inhibition,[1]; at 3.7 µM,85% (active)
same,growth inhibition,[1]; at 11.0 µM,97% (active)
same,growth inhibition,[1]; at 33.0 µM,99% (active)
same,growth inhibition,[1]; [18],99% (active) and 100% (active)
same,growth inhibition,[1]; at 50.0 µM,99.1% (active) [middle of 4 runs]
same,growth inhibition,[1]; at 100.0 µM,98% (active)
same,growth inhibition,[16]; at 1.2 µM,22% (inactive)
same,growth inhibition,[16]; at 3.7 µM,85% (active)
same,growth inhibition,[16]; at 11.0 µM,98% (active)
same,growth inhibition,[16]; at 33.0 µM,98% (active)
same,growth inhibition,[16]; at 100.0 µM,98% (active)
same,growth inhibition,[2]; [18],-41% (inactive) and 100% (active) and 99% (active)
same,growth inhibition,[2]; at 50.0 µM,95.5% (active) [middle of 5 runs]
same,growth inhibition,[3]; at 1.2 µM,-19% (inactive)
same,growth inhibition,[3]; at 3.7 µM,86% (active)
same,growth inhibition,[3]; at 11.0 µM,84% (active)
same,growth inhibition,[3]; at 33.0 µM,94% (active)
same,growth inhibition,[3]; at 100.0 µM,92% (active)
same,growth inhibition,[4]; at 50.0 µM,95.5% (active) [middle of 5 runs]
same,growth inhibition,[5]; at 1.2 µM,-2% (inactive)
same,growth inhibition,[5]; at 3.7 µM,63% (inactive)
same,growth inhibition,[5]; at 11.0 µM,97% (active)
same,growth inhibition,[5]; at 33.0 µM,98% (active)
same,growth inhibition,[5]; [18],-8% (inactive) and 100% (active) and 99% (active)
same,growth inhibition,[5]; at 50.0 µM,98.7% (active) [middle of 5 runs]
same,growth inhibition,[5]; at 100.0 µM,98% (active)
same,growth inhibition,[6]; at 1.2 µM,17% (inactive)
same,growth inhibition,[6]; at 3.7 µM,84% (active)
same,growth inhibition,[6]; at 11.0 µM,90% (active)
same,growth inhibition,[6]; at 33.0 µM,95% (active)
same,growth inhibition,[6]; at 100.0 µM,98% (active)
same,growth inhibition,[7]; at 1.2 µM,1% (inactive)
same,growth inhibition,[7]; at 3.7 µM,74% (active)
same,growth inhibition,[7]; at 11.0 µM,97% (active)
same,growth inhibition,[7]; at 33.0 µM,98% (active)
same,growth inhibition,[7]; at 100.0 µM,98% (active)
same,growth inhibition,[8]; at 1.2 µM,47% (inactive)
same,growth inhibition,[8]; at 3.7 µM,94% (active)
same,growth inhibition,[8]; at 11.0 µM,97% (active)
same,growth inhibition,[8]; at 33.0 µM,98% (active)
same,growth inhibition,[8]; at 100.0 µM,97% (active)
same,growth inhibition,[9]; [17],75% (active) [middle of 5 runs]
same,growth inhibition,[9]; [18],99% (active) and 96% (active)
same,growth inhibition,[9]; at 50.0 µM,98.2% (active) [middle of 4 runs]
same,growth inhibition,[10]; at 1.2 µM,30% (inactive)
same,growth inhibition,[10]; at 3.7 µM,95% (active)
same,growth inhibition,[10]; at 11.0 µM,97% (active)
same,growth inhibition,[10]; at 33.0 µM,97% (active)
same,growth inhibition,[10]; at 100.0 µM,97% (active)
